The target in assay [1] is Tyrosine-protein kinase Fer (Homo sapiens) (UniProt P16591). The settings on record: at 1 µM.
Assay [2] addresses Tyrosine-protein kinase Fes/Fps (Homo sapiens) (UniProt P07332). The settings on record: at 0.1 µM.
Assay [3] shares this target. To be noted: at 1 µM.
Assay [4] concerns the target Fibroblast growth factor receptor 1 (Homo sapiens) (UniProt P11362). The settings on record: at 0.1 µM.
The target is the same in assay [5]. To be noted: at 1 µM.
Assay [6] has as its target Fibroblast growth factor receptor 2 (Homo sapiens) (UniProt P21802). To be noted: at 0.1 µM.
The target is the same in assay [7]. The settings on record: at 1 µM.
Assay [8] deals with Fibroblast growth factor receptor 3 (Homo sapiens) (UniProt P22607). To be noted: at 0.1 µM.
Assay [9] shares this target. To be noted: at 1 µM.
For assay [10], the target named is Fibroblast growth factor receptor 4 (Homo sapiens) (UniProt P22455). To be noted: at 0.1 µM.
For assay [11] the target is unchanged. The settings on record: at 1 µM.
The target in assay [12] is Tyrosine-protein kinase Fgr (Homo sapiens) (UniProt P09769). The settings on record: at 0.1 µM.
For assay [13] the target is unchanged. The settings on record: at 1 µM.
In assay [14] the target is Vascular endothelial growth factor receptor 1 (Homo sapiens) (UniProt P17948). The settings on record: at 0.1 µM.
For assay [15] the target is unchanged. The settings on record: at 1 µM.
Assay [16] addresses Receptor-type tyrosine-protein kinase FLT3 (Homo sapiens) (UniProt P36888). The settings on record: at 0.1 µM.
For assay [17] the target is unchanged. The settings on record: at 1 µM.
The test system of assay [18] is T1, Receptor-type tyrosine-protein kinase FLT3 (Homo sapiens), P36888 [D835Y].
T1 sequence (whole entry): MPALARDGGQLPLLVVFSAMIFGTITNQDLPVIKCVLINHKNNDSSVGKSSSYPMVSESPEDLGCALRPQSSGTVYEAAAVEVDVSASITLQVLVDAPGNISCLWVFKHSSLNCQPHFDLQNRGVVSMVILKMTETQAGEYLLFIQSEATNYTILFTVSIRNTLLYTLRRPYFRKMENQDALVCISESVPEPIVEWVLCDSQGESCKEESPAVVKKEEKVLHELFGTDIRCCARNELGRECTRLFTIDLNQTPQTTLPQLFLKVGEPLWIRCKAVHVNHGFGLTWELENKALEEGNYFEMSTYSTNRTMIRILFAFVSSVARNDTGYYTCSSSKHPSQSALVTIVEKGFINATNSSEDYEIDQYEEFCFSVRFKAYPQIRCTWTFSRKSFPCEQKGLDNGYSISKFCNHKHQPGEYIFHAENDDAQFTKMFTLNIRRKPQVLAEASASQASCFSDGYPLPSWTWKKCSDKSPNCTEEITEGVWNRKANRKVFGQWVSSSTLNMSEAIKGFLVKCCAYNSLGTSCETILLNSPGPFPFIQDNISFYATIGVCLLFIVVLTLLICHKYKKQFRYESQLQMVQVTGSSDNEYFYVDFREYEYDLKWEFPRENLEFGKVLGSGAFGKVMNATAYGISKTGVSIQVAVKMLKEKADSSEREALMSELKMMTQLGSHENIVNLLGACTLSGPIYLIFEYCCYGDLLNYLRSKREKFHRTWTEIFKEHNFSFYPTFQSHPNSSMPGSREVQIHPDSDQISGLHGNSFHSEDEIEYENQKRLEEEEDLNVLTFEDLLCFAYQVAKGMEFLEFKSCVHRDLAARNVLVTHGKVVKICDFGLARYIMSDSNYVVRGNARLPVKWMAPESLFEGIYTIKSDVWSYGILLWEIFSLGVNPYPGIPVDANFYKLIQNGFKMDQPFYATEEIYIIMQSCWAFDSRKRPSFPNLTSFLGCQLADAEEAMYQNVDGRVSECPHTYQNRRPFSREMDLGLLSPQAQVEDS
The settings on record: at 0.1 µM.

In assay [19] the target is Non-receptor tyrosine-protein kinase TYK2 (Homo sapiens) (UniProt P29597). To be noted: at 1 µM.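 Note: values are mean percent inhibition of TYK2 kinase.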
Assay [20] has as its target T2, Tyrosine-protein kinase receptor TYRO3 (Homo sapiens) (UniProt Q06418).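 Note: reported percentages are averaged inhibition values of TYRO3 kinase activity.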
T2 sequence (whole entry): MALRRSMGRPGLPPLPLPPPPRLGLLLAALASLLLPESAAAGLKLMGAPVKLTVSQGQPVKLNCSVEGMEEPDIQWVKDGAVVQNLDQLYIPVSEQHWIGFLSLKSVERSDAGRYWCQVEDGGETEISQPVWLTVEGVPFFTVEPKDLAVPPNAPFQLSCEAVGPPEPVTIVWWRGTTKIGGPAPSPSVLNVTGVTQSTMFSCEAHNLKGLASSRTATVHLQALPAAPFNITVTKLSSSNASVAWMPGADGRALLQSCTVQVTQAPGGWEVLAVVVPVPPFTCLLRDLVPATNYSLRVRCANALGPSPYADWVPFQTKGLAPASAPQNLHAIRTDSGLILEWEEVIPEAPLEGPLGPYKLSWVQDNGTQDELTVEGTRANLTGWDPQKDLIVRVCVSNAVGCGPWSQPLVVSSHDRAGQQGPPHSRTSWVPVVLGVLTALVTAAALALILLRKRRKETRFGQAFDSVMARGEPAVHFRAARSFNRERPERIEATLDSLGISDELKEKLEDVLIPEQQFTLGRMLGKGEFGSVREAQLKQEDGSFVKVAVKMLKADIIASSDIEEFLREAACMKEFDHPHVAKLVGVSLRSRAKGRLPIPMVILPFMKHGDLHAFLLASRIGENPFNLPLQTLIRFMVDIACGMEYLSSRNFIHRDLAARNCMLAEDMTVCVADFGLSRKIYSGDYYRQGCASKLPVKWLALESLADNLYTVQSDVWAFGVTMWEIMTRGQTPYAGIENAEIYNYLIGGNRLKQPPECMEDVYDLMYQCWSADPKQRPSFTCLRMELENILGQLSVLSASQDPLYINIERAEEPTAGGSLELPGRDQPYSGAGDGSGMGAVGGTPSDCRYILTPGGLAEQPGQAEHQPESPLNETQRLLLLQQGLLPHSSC
The settings on record: at 0.1 µM.

This passage reports inhibition results from ChEMBL document CHEMBL1961873, “Compounds: GSK PKIS; Assays: Nanosyn kinase panel” (2012).

Fibroblast growth factor receptor 4 (Homo sapiens), sequence (P22455 22-802 limits assumed): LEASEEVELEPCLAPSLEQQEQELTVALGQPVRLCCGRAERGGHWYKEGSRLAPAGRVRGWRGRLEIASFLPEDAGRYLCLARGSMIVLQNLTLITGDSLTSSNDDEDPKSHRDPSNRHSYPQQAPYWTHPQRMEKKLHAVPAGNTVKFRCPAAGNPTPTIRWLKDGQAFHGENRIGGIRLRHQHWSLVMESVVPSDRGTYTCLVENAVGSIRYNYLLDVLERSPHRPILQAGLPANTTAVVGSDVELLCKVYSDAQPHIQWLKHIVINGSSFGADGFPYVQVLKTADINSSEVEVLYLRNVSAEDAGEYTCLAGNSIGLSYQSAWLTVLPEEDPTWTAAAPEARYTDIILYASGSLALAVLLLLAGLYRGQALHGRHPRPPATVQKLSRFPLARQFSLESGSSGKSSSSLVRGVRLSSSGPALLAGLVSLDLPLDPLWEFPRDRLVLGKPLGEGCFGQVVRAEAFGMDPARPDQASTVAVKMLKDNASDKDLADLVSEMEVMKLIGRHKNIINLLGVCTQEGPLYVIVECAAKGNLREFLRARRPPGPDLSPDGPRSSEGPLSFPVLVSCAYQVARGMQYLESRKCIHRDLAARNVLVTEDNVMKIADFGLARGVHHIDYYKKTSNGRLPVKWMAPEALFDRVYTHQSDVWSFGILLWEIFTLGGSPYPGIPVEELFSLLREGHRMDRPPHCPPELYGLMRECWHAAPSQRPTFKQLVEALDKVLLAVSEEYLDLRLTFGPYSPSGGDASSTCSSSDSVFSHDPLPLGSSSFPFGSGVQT
Tyrosine-protein kinase Fgr (Homo sapiens), sequence (P09769 2-529 limits assumed): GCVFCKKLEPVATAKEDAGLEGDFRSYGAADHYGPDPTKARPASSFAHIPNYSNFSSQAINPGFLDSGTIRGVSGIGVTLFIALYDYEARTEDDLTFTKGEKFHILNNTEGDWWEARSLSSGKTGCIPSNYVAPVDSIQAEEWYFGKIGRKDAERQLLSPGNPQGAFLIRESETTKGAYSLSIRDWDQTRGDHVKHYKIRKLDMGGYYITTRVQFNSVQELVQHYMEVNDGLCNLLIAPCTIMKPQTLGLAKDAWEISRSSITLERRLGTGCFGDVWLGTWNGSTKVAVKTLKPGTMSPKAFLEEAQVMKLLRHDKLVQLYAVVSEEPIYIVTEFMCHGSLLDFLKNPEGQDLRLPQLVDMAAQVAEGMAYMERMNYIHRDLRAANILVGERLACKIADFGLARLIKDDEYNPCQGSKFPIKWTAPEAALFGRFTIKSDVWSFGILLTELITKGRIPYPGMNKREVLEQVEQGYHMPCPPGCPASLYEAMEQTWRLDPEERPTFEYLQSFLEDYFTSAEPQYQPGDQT
Fibroblast growth factor receptor 2 (Homo sapiens), sequence (P21802 22-821 limits assumed): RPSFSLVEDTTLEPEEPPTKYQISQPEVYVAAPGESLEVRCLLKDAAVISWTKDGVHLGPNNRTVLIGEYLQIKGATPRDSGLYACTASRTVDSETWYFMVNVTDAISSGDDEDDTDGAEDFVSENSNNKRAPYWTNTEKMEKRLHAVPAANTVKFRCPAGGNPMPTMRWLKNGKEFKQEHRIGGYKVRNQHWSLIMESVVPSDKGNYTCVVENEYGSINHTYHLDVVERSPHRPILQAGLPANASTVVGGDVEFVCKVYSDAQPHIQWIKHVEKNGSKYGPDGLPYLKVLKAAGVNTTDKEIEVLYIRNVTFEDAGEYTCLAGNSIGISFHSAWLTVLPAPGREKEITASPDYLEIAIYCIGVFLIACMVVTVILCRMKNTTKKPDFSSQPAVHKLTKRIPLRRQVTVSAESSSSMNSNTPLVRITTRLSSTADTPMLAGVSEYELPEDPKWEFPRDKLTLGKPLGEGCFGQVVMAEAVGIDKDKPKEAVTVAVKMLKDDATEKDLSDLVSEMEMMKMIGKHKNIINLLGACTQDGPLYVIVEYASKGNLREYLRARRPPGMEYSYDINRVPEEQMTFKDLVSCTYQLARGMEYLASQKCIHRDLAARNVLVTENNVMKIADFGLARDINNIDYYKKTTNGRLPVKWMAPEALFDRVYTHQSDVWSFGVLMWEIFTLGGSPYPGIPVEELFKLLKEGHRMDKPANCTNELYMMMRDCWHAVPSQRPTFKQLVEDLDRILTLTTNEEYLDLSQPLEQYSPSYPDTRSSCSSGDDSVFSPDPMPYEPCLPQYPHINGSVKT
Fibroblast growth factor receptor 3 (Homo sapiens), sequence (P22607 23-806 limits assumed): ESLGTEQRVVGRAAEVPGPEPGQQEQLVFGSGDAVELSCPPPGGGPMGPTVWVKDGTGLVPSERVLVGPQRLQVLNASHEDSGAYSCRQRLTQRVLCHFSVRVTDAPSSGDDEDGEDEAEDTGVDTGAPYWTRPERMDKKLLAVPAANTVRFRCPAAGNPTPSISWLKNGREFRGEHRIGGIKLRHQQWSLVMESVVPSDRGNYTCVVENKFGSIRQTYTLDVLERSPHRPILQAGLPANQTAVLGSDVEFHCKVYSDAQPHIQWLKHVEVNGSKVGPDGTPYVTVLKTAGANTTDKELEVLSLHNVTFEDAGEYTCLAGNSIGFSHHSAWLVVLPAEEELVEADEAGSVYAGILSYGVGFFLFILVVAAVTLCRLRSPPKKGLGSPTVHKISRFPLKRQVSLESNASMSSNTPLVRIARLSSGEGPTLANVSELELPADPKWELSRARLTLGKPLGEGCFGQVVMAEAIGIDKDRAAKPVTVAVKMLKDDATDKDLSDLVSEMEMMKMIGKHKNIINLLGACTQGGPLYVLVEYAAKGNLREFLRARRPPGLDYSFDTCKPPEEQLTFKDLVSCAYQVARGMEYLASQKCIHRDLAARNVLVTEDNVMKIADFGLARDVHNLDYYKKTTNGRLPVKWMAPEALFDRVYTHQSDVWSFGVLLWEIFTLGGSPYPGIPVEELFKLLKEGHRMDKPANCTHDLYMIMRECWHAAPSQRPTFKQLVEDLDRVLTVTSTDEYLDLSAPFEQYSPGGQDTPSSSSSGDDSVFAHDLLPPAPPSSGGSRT
Fibroblast growth factor receptor 1 (Homo sapiens), sequence (P11362 22-822 limits assumed): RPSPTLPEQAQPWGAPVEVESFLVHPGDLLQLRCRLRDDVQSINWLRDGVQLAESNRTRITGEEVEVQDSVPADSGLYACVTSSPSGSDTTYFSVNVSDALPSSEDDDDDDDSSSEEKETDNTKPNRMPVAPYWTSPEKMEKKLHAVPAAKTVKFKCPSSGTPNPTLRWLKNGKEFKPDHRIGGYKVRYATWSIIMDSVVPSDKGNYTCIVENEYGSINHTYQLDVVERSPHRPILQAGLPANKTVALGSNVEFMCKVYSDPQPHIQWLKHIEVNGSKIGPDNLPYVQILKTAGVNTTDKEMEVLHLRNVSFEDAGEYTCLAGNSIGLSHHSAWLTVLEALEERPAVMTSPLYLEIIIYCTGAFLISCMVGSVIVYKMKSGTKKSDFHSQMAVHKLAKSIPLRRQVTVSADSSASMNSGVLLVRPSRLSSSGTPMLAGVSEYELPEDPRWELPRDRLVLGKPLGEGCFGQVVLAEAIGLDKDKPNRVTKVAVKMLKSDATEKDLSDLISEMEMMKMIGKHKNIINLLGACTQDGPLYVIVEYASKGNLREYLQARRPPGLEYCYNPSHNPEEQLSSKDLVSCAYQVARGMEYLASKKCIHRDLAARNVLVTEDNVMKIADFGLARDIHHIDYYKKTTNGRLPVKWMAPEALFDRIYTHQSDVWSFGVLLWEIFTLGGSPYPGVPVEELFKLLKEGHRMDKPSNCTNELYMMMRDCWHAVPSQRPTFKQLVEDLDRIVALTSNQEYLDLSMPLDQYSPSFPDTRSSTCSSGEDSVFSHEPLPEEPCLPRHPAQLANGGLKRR
Tyrosine-protein kinase Fer (Homo sapiens), sequence (P16591 whole entry, looked up): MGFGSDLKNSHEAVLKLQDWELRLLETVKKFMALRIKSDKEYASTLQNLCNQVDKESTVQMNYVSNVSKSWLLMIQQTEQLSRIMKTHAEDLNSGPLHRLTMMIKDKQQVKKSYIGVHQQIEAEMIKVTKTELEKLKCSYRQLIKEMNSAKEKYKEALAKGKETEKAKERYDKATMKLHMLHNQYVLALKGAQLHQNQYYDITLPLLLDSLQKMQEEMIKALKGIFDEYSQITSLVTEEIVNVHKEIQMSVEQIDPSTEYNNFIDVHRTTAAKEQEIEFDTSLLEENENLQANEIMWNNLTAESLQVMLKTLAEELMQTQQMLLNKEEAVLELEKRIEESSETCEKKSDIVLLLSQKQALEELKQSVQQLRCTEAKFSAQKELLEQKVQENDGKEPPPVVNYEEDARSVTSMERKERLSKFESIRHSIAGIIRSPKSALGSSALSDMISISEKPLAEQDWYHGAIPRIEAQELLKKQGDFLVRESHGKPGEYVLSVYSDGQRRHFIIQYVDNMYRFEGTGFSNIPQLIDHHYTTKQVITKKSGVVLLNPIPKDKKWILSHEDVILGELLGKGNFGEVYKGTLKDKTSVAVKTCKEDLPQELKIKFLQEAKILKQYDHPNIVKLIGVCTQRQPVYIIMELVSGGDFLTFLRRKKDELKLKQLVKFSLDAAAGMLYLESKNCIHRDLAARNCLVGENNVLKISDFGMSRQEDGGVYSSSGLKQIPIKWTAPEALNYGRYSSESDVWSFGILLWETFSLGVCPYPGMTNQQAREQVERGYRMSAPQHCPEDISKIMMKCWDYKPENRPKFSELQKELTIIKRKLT

As a reminder, the inhibition is the relative decrease from the control value, in per cent. On to `Nc1nc(-c2ccccn2)c(-c2ccc3ncccc3n2)s1`, for which the inhibition came out at 6.59% in assay [1]; 2.12% in [2]; 3.07% in [3]; 7% in assay [4]; 5.84% in assay [5]; 3.92% in assay [6]. Moreover, the inhibition is 7.02% in assay [7]; 5.15% in assay [8]; 4.97% in assay [9]; -1.61% in [10]; 0.28% in assay [11]; 1.09% in [12]. The inhibition in [13] is 2.08%; in assay [14], 0.57%; in assay [15] it was 5.82%; in assay [16], 8.03%; in assay [17], 2.99%; in [18] it was -0.61%. Besides, the inhibition in assay [19] is -1.33%; in assay [20] it was 1.89%.

Regarding `CCn1c(-c2nonc2N)nc2cncc(C(=O)N3CCNCC3)c21`, the inhibition in assay [1] turned out to be 0.82%; in [2] it was 5.22%; in assay [3], 4.85%; in assay [4], 7.76%; in assay [5] it was 5.74%; in assay [6], 11.8%. Further, the inhibition in assay [7] is 7.87%; in [8], 12.3%; in assay [9], 7.38%; in assay [10], 4.67%; in assay [11], 2.67%; in [12], 1.29%. The inhibition was 2.57% in assay [13]; 0.7% in [14]; 2.54% in assay [15]; 5.99% in [16]; 4.6% in assay [17]; -1.23% in assay [18]. Also, the inhibition in assay [19] was -2.3%; in assay [20], 1.84%.

On to `CN1CCC(C(=O)Nc2n[nH]c3nnc(-c4ccccc4)cc23)CC1`, for which the inhibition came to 5.92% in assay [1]; 3.95% in assay [2]; 3.43% in [3]; 5.69% in assay [4]; 4.3% in [5]; 5.82% in assay [6]. The inhibition in [7] was 5.58%; in [8], 5.57%; in assay [9] it was 4.99%; in [10] it was -8.44%; in assay [11], -0.57%; in assay [12] it was 5.18%. Further, the inhibition was 4.46% in assay [13]; 0.44% in [14]; 2.94% in assay [15]; 2.28% in [16]; 1.88% in [17]; -4.39% in assay [18]. Further, the inhibition in assay [19] was -0.97%; in assay [20], 2.36%.

On to `c1cnn2ncc(-c3ccnc(Nc4ccc5c(c4)OCCO5)n3)c2c1`, for which the inhibition was found to be 43.7% in [1]; 10.5% in [2]; 48% in assay [3]; 5.77% in [4]; 5.22% in assay [5]; 6.35% in assay [6]. Also, the inhibition is 15.9% in assay [7]; 6.39% in assay [8]; 15.7% in assay [9]; -0.77% in [10]; 4.77% in assay [11]; 4.29% in assay [12]. Also, the inhibition in assay [13] worked out at 14.5%; in assay [14], 8.17%; in assay [15], 20.5%; in assay [16], 29.5%; in assay [17] it was 75.7%; in assay [18], 9.31%. For the same compound, the inhibition in assay [19] was found to be 12.8%; in assay [20] it was 5.88%.

As to `Fc1cccc(COc2ccc(Nc3ncnc4cc(-c5ccc[nH]5)sc34)cc2Cl)c1`, the inhibition in [1] is 2.81%; in assay [2], 1.96%; in [3], 1.5%; in assay [4] it was -1.92%; in assay [5], 4.48%; in [6] it was -1.83%. The inhibition was 0.05% in [7]; -1% in assay [8]; -3.31% in [11]; 3.74% in [12]; 11% in assay [13]; -0.98% in assay [14]. The inhibition was 1.18% in [15]; -0.44% in assay [16]; 2.33% in assay [17]; 2.49% in [18]; 0.5% in assay [19]; 2.87% in assay [20].

`COc1cc2ncn(-c3cc(OCc4ccccc4Cl)c(C(N)=O)s3)c2cc1OC`: the inhibition in assay [1] is 8.52%; in assay [2], -0.24%; in [3] it was 0.38%; in assay [4] it was 3.46%; in [5] it was 8.43%; in assay [7] it was 13.2%. Besides, the inhibition in assay [8] is 4.37%; in [9] it was 13.2%; in assay [10], -5.86%; in [11], 2.76%; in [12], 3.61%; in assay [13] it was 19.1%. Besides, the inhibition is 0.69% in assay [14]; 9.81% in assay [15]; 0.85% in assay [16]; 3.62% in assay [17]; -2.29% in [18]; 2.41% in [19]. Besides, the inhibition in assay [20] came out at 1.87%.

For the compound `Cc1cccc(-c2n[nH]cc2-c2ccc3ncccc3n2)n1`, the inhibition was 0.01% in [1]; 0.45% in assay [2]; -0.18% in [3]; -0.21% in assay [4]; 8.38% in assay [5]; 0.62% in assay [6]. Further, the inhibition in assay [7] was found to be 5.35%; in assay [8], 1.61%; in assay [9] it was 4.89%; in [10] it was 3.49%; in assay [11], 1.18%; in assay [12], 2.06%. Further, the inhibition is 4.41% in assay [13]; 3.33% in assay [14]; 29.2% in [15]; -1.33% in assay [16]; -0.33% in assay [17]; -5.04% in [18]. Further, the values for the inhibition in assay [19] and in assay [20] were 0.67% and 0.27%, respectively.

For the compound `COc1ccc(-c2ccncc2)cc1C(N)=O`, the inhibition came to 3.22% in [1]; 2.97% in assay [2]; 3.83% in assay [3]; 4.37% in assay [4]; 8.58% in assay [5]; 7.42% in assay [6]. For the same compound, the inhibition in [7] was determined as 8.69%; in assay [8], 7.66%; in assay [9], 7.43%; in assay [10] it was 2.74%; in [11], 1.48%; in assay [12] it was 3.69%. The inhibition worked out at 4.6% in assay [13]; 2.23% in assay [14]; 2.25% in assay [15]; 5.04% in [16]; 2.52% in assay [17]; 4.29% in assay [18]. Also, the inhibition in [19] is -3.25%; in assay [20], 1.12%.

Take `CS(=O)(=O)CCNCc1ccc(-c2ccc3ncnc(Nc4ccc(OCc5cccc(F)c5)c(C(F)(F)F)c4)c3c2)o1`: the inhibition was 1.93% in [1]; 2.48% in [2]; 2.85% in assay [3]; -1.13% in assay [4]; 2.33% in assay [5]; 3.18% in [6]. In addition, the inhibition is 4.51% in assay [7]; 4.79% in assay [8]; 3.38% in [9]; -0.05% in assay [11]; 3.99% in assay [12]; 2.16% in assay [13]. For the same compound, the inhibition in assay [14] was -0.83%; in assay [15], -0.68%; in [16], 1%; in assay [17] it was 1.21%; in [18], -2.74%; in assay [19] it was -3.56%. Moreover, the inhibition in assay [20] amounted to 3.52%.
